# Compounds with a hit are over-represented: about 8% of the library has one in this group of screens.
# HCV inh = qHTS Assay for Inhibitors of Hepatitis C Virus (HCV); Huh7.5.1 HCVcc-Cre infection, luciferase reporter, 44 h; AID 651820, 2012; actives 3.4% (n = 340,000); Potency, µM (highest dose often 41.8 µM), inactives show at the highest dose activity change, negative = inhibition, usual class: inhibitors; active means well fitted inhibition curve with a large enough effect; inconclusive means small, poorly fitted or top-dose-only effect, or another doubt; inactive means no such curve, though single readings can be large or run the other way; further: potency means the concentration at half of the fitted maximal effect; on the % scale 0 is the no-effect control and ±100 the full control effect
#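 A cell-based infection assay in which seeded cells (1,000 per well) receive test compound after 4 h, are inoculated with HCVcc-Cre at approximately 0.5 moi, and are incubated 44 h before luminescence detection.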
# Lassa entry inh = qHTS for Inhibitors of binding or entry into cells for Lassa Virus; actives 1.2% (n = 300,000); Potency, µM (doses to about 37.9 µM), for inactives: top-dose activity change, negative = inhibition, usual class: inhibitors; Lassa virus pseudotype entry inhibition, cell reporter; calls by dose curve; tested in HEK293 cells; further: potency means the concentration at half of the fitted maximal effect; on the % scale 0 is the no-effect control and ±100 the full control effect; nearly all actives have a fitted effect of over 50% in size
# FMDV inh = High Throughput Screening for Foot and Mouth Disease Virus Antivirals | FMDV antiviral cell-based qHTS | Potency, µM (highest dose often 57.9 µM), for inactives: at the highest dose activity change, negative = inhibition, usual class: inhibitors | actives 1.2% (n = 410,000) | AID 1159524, 2015; calls by dose curve; tested in HEK293T cells; further: read-out not given here; potency means the concentration at half of the fitted maximal effect; on the % scale 0 is the no-effect control and ±100 the full control effect; nearly all actives have a fitted effect of over 45% in size
# SARS PLP yeast = qHTS of Yeast-based Assay for SARS-CoV PLP; AID 485353, 2010; actives 0.19% (n = 330,000); S. cerevisiae expressing SARS-CoV PLpro, growth rescue; Potency, µM (series often up to 32.9 µM), for inactives: at the top dose activity, positive = growth rescue, hits mostly activators; calls by dose curve; further: potency means the concentration at half of the fitted maximal effect; 0% is about no effect; nearly all actives have a fitted effect of over 55% in size
# HCMV antiviral = qHTS Assay for inhibitors of the human cytomegalovirus (HCMV). actives 4.5% (n = 410,000). AID 1259415, 2018. HFF cells, HCMV-luciferase reporter, 72 h; stronger effect = lower value. activity change, negative = inhibition, % at 57.5 µM; in the data active means activity change below about -60%; inconclusive means no clear call, values can overlap the other calls; inactive means above about -39%; further: on the % scale 0 is the no-effect control and ±100 the full control effect
#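 Cell-based, HFFs, 1000 cells/well, 16 h 37C; cpds in DMSO + HCMV-luc, MOI 1 PFU/cell; 72 h 37C; OneGlo luminescence after 5 min RT; norm. to buffer vs Salinomycin 10uM.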
# Marburg entry inh = qHTS for inhibitors of binding or entry into cells for Marburg Virus; actives 1.8% (n = 300,000); AID 540276, 2011; Potency, µM (top dose mostly 37.8 µM), for inactives: top-dose activity change, negative = inhibition, most hits filed as inhibitors; Marburg virus pseudotyped entry inhibition, cell reporter; calls by dose curve; tested in HEK293 cells; further: potency means the concentration at half of the fitted maximal effect; on the % scale 0 is the no-effect control and ±100 the full control effect
# Numbers without * were called inactive; ? = inconclusive; nt = no result shown; + = active, no number; ! = not confirmed by another sample; [ ] = another dose, or the depositor's remark.
SMILES,HCV inh,Lassa entry inh,FMDV inh,SARS PLP yeast,HCMV antiviral,Marburg entry inh
CN(C)S(=O)(=O)c1ccc2c(c1)c(=O)c(C(=O)N1CCN(c3cccc(Cl)c3)CC1)cn2C,nt,-2%[46.1 µM],-4%,nt,-7,?
c1ccc(C(c2cccs2)c2c[nH]c3ccccc23)cc1 (stereo not given),nt,?,?,nt,-66*,nt
CC1=C(CC(=O)c2ccccc2)C(=O)c2ccccc2C1=O,?,-14%,?,-8%,-99*,?
COCCN1C(=O)COCc2cc(-c3ccc(N(C)C)cc3)ccc21,nt,nt,nt,nt,47,nt
Cc1csc(NC(=O)c2ccc(Cl)cc2[N+](=O)[O-])n1,1.6µM*,-19%,-22%,-4%,3,?
O=C(Nc1ccc(F)cc1Cl)C1Cc2ccccc2N1C(=O)c1ccccc1 (stereo not given),nt,0%[46.1 µM],-14%,nt,22,nt
FC(F)(F)c1cccc(NC(=S)Nc2ccc(Cl)cc2Cl)c1,19%,?,?,-4%,2,-26%
CCOc1ccc(/C=N/NC(=O)c2cc3c(OC)cc(OC)c(OC)c3[nH]2)cc1,11µM*,nt,-17%,-3%,-3,nt
Cc1ccc(NC(=S)NCC2CCN(C(C)c3ccccc3)C2)cc1C (stereo not given),-12%,nt,-3%,3%,-63*,nt
Brc1ccc(-c2csc(N3CCCCC3)n2)cc1,nt,nt,nt,-12%,nt,nt
CNC(=O)C1CCC(Cn2c(=O)c3sccc3n(CC(=O)Nc3cc(C)cc(C)c3)c2=O)CC1 (stereo not given),nt,-14%[46.1 µM],-8%,nt,3,nt
FC(F)(F)c1cc(-c2cnc3ccc(NCc4ccco4)nn23)cc(C(F)(F)F)c1,nt,nt,nt,nt,-10,nt
Cc1cn2c(=O)cc(COC(=O)c3cccc(NC(=O)COc4ccccc4Cl)c3)nc2s1,nt,29%[46.1 µM],8.9µM*,nt,45,nt
CCn1c(/C=C2\C(=O)Nc3ccccc32)nc2ccccc2c1=O,?,?,22µM*,3%,-33,?
CCOC(=O)c1nc2sc(C)c(C)c2c(=O)[nH]1,3%,-3%,17%,0%,31,17%
O=C(NCc1ccccn1)c1coc(=O)c(Br)c1,13%,-1%,20µM*,?,50,-13%
CCOc1ccc2nc(N3CCCC(C(=O)Nc4cc(Cl)c(OC)cc4OC)C3)sc2c1 (stereo not given),nt,nt,34%,nt,30,?
O=C(NCc1cccnc1)c1ccc2c(c1)C(=O)N(Cc1ccccc1)C2=O,1%,6%,?,0%,6,?
CN(Cc1ccc(OC(F)F)cc1)C(=O)c1cccc(S(=O)(=O)N2CCN(c3ccccc3)CC2)c1,5µM*,nt,20µM*,nt,-63*,nt
O=c1c2ccccc2nc(/C=C/c2cccc3ccccc23)n1-c1ccccc1Cl,nt,-13%[46.1 µM],22µM*,nt,?,nt
O=C(NCCc1nnc2n1CCN(Cc1ccc3c(c1)CCO3)CC2)c1ccco1,nt,nt,1%,nt,nt,nt
O=C(Nc1nc2c(s1)CCc1ccccc1-2)c1ccco1,32µM*,17%,-8%,-25%,112,?
NC[C@@H]1O[C@H](C23CC4CC(CC(C4)C2)C3)Cc2c1ccc(O)c2O,6%,18µM*,40µM*!,-3%,?,13µM*
CC1CCN(S(=O)(=O)c2cc(C(=O)NCCc3ccccc3)n(C)c2)CC1,nt,0%[46.1 µM],-10%,nt,-19,nt
COc1ccc(NC(=O)COC(=O)c2cccc(S(=O)(=O)N(C)C)c2)cc1,0%,21%[46.1 µM],-14%,0%,-2,?
Cc1cc(C)cc(C(=O)Nc2c(C(=O)Nc3ccccc3F)oc3ccccc23)c1,nt,-5%[46.1 µM],?,nt,1,3%[46.1 µM]
CCN(CC)CC#CC(OC)(c1ccccc1)c1ccccc1,13%,?,?,-1%,-63*,?
Cc1ccc(-c2csc3ncnc(SCC(N)=O)c23)cc1,?,-25%,-26%,-2%,-28,-21%[46.1 µM]
O=C(N/N=C/c1c[nH]c2ccccc12)c1cc(-c2ccc3ccccc3c2)n[nH]1,10µM*,?,-22%,-3%,-19,?
